Assay outcomes deposited in PubChem by National Center for Advancing Translational Sciences (NCATS).
Pf growth 48h: Primary qHTS for delayed death inhibitors of the malarial parasite plastid, 48 hour incubation; P. falciparum luciferase growth in erythrocytes, 48 h; Potency, µM (doses to about 28.7 µM), inactives show at the top dose activity change, negative = inhibition, usual class: inhibitors; 310,000 compounds, 5.9% hits; AID 504832, 2011; also: potency is read from the fitted curve at half-maximal effect; % is scaled to controls: 0 for no effect and ±100 for the full control effect
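Luciferase-expressing parasites in RBCs, 2% Hct / 0.1% parasitemia final; RPMI 1640 + 0.5% Albumax; 37 C, 5% CO2, one generation; luminescence read-out, lower signal = inhibition.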
NS1 function inh: qHTS Assay for Inhibitors of Influenza NS1 Protein Function. Potency, µM (top dose mostly 46.1 µM), for the others: top-dose activity, positive = more growth. 270,000 compounds, 0.4% hits. AID 2326, 2010; calls by dose curve; also: potency is read from the fitted curve at half-maximal effect; actives are rising curves; nearly all actives have a fitted effect of over 50% in size
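S. cerevisiae expressing influenza A NS1, grown in glucose, washed, then diluted 1:100 into pH 6.0 -URA galactose medium with 23 nl compound. Growth recovery read as OD600; NS1-free strain serves as control.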
Pf growth 96h: Primary qHTS for delayed death inhibitors of the malarial parasite plastid, 96 hour incubation. AID 504834, 2011. 320,000 compounds, 6.9% hits. P. falciparum luciferase reporter growth, 96 h. Potency, µM (highest dose often 28.7 µM), without a hit: at the highest dose activity change, negative = inhibition, hits mostly inhibitors; also: potency is read from the fitted curve at half-maximal effect; % is scaled to controls: 0 for no effect and ±100 for the full control effect
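Two parasite generations (96 h, 37 C, 5% CO2) of compound exposure in infected erythrocytes (0.05% parasitemia, 2% hematocrit). Luciferase-reporter P. falciparum; decreased luminescence indicates inhibited growth, aimed at apicoplast-acting delayed death.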
Shiga toxin inh: A qHTS for Small Molecule Inhibitors of Shiga Toxin. Vero cells, Shiga toxin protein synthesis inhibition reporter. inhibition, % at 38.7 µM. 290,000 compounds, 9.2% hits. AID 2315, 2010; in the data active = inhibition mostly above about 28%, no sharp cut-off; inactive = mostly below about 43%; also: 0% is about no effect
Cycloheximide cs: Cycloheximide Counterscreen for Small Molecule Inhibitors of Shiga Toxin. cell reporter, cycloheximide protein synthesis inhibition counterscreen. 300,000 compounds, 12% hits. max response, %. AID 2314, 2010; in the data active = max response mostly above about 13%, no sharp cut-off; inactive = mostly below about 14%; also: read at 38.3 µM for the half of the compounds with a filed dose; 0% is about no effect
Starred values were filed as active, the others as inactive; [ ] = dose if it differs, or a comment. Shown are actives, neighbours in structure and some others; about 21% of the full set was active somewhere. Unless noted, calls follow the shape of the dose curve; as a rule, active = well fitted inhibition curve with a large enough effect; inconclusive = small, poorly fitted or top-dose-only effect, or another doubt; inactive = no such curve, though single readings can be large or run the other way.

Results for O=C(NCCCN1CCOCC1)c1onc(CSc2nc3ccccc3[nH]2)c1C(=O)NCCCN1CCOCC1 ?
Pf growth 48h: 21.5%; NS1 function inh: -13.6%; Pf growth 96h: 74.1%; Shiga toxin inh: 0.5; Cycloheximide cs: -1.3

Results for NC(=O)N=Nc1c(O)[nH]c2ccc([N+](=O)[O-])cc12 ?
Pf growth 48h: 7.9%; NS1 function inh: -1.5%; Pf growth 96h: -19.8%; Shiga toxin inh: -2.4; Cycloheximide cs: 0.8

Results for O=c1cc(-c2ccco2)nc(-c2cccs2)o1 ?
Pf growth 48h: 8.1%; NS1 function inh: inconclusive; Pf growth 96h: 0.8%; Shiga toxin inh: -15.8; Cycloheximide cs: -4.1

Results for CCN(CC)c1ccc(/C=C/[N+](=O)[O-])cc1 ?
Pf growth 48h: 9.8%; Pf growth 96h: 16.7%; Shiga toxin inh: 28.6; Cycloheximide cs: 11.6*

Results for C#CCSc1nc(=O)c2cccnc2n1-c1ccc(C)cc1 ?
Pf growth 48h: inconclusive; NS1 function inh: 1.2%; Pf growth 96h: inconclusive; Shiga toxin inh: 6.6; Cycloheximide cs: -1.9

Results for Cc1ccc(NC(=O)Cn2cnc3sc(C(=O)NCCN(C)C)c(C)c3c2=O)cc1Cl ?
Pf growth 48h: inconclusive; NS1 function inh: 0.7%; Pf growth 96h: 11.7µM*; Shiga toxin inh: -3.6; Cycloheximide cs: -2.0

How did CCOC(=O)c1oc2ccccc2c1N do in these assays?
Pf growth 48h: 18.5%; NS1 function inh: -16.3%; Pf growth 96h: 0.2%[5.75 µM]; Shiga toxin inh: 66.9*; Cycloheximide cs: 27.4*

Results for COc1ccc(N(C(=O)c2snc(C(N)=O)c2N)C(C(=O)NC2CCCC2)c2cccs2)c(OC)c1 (centres undefined) ?
Pf growth 48h: inconclusive; NS1 function inh: 24.8%; Pf growth 96h: 78.9%; Shiga toxin inh: -14.9; Cycloheximide cs: -1.9

What do the screens show for `Cc1ccc(C2(CC(=O)O)CCOC(C)(C)C2)cc1` (centres undefined)?
Pf growth 48h: -12.8%; NS1 function inh: -2.6%; Pf growth 96h: 9.28µM*; Shiga toxin inh: 1.3; Cycloheximide cs: -1.4

What do the screens show for `Cc1cc2oc3c(c(=O)c2cc1C)C(c1ccc(C(C)C)cc1)N(CCCN1CCOCC1)C3=O` (centres undefined)?
Pf growth 48h: inconclusive; NS1 function inh: inconclusive; Pf growth 96h: inconclusive; Shiga toxin inh: -8.7; Cycloheximide cs: -5.5

How did CCOc1ccc(CC2CCC(=O)NC2=O)cc1 (centres undefined) do in these assays?
Pf growth 48h: 7.1%; NS1 function inh: 0.8%; Pf growth 96h: -28.8%; Shiga toxin inh: 11.2; Cycloheximide cs: -2.7

How did Cc1cc(CC(C)CC(C)(C)C)n(O)c(=O)c1 (centres undefined) do in these assays?
Pf growth 48h: 4.78µM*; Pf growth 96h: 3.01µM*

What do the screens show for `CCN(CC)S(=O)(=O)c1ccc(N2CCOCC2)c(NC(=O)c2cc(-c3ccccn3)nc3ccccc23)c1`?
Pf growth 48h: 1.85µM*; Pf growth 96h: 8.28µM*; Shiga toxin inh: -12.1; Cycloheximide cs: -1.0

Results for CCc1ccccc1NC(=O)CNC(=O)CNC(=O)c1cccs1 ?
Pf growth 48h: 6.6%; Pf growth 96h: 0.5%

How did N#Cc1ccc(OCC(=O)N(C2CCCCC2)C2CCS(=O)(=O)C2)cc1 (centres undefined) do in these assays?
Pf growth 48h: 8.1%; Pf growth 96h: -31.0%

How did Cn1nc(-c2ccccc2)nc1-c1ccccc1 do in these assays?
Pf growth 48h: 88.8%; Pf growth 96h: 224.9%

How did CCOC(=O)c1c(/N=C/c2cccc(C)c2O)sc2c1CCN(C)C2 do in these assays?
Pf growth 48h: inconclusive; NS1 function inh: 2.8%; Pf growth 96h: 1.65µM*; Shiga toxin inh: -6.8; Cycloheximide cs: -3.4

What do the screens show for `CN1CCN(C(CNC(=O)C(=O)NC2CCCC2)c2ccc(F)cc2)CC1` (centres undefined)?
Pf growth 48h: -0.9%; Pf growth 96h: 2.8%

How did Cc1sc2ncn(/N=C/c3ccco3)c(=O)c2c1C do in these assays?
Pf growth 48h: 58.0%; NS1 function inh: -3.5%; Pf growth 96h: 2.6%; Shiga toxin inh: 53.8*; Cycloheximide cs: 38.7*

Results for Cn1c(N)c(C(=O)c2cc(-c3ccncc3)nc3ccccc23)c(=O)n(C)c1=O ?
Pf growth 48h: -27.3%; Pf growth 96h: inconclusive; Shiga toxin inh: -7.8; Cycloheximide cs: 3.8

What do the screens show for `O=C(c1cccc(S(=O)(=O)Nc2ccc(F)cc2)c1)N1CCOCC1`?
Pf growth 48h: 7.2%; Pf growth 96h: 36.0%

How did O=[N+]([O-])c1ccc(N2CCN(S(=O)(=O)c3ccccc3)CC2)cc1NCCN1CCOCC1 do in these assays?
Pf growth 48h: 13.1µM*; NS1 function inh: 6.2%; Pf growth 96h: 9.28µM*; Shiga toxin inh: -4.9; Cycloheximide cs: -2.7

How did O=C(CC(Sc1ccc(Br)cc1)C(=O)O)c1ccc(F)cc1 (centres undefined) do in these assays?
NS1 function inh: -35.0%; Pf growth 96h: inconclusive; Shiga toxin inh: -3.9; Cycloheximide cs: -4.3

How did Cc1ccccc1CN(C)CC(=O)Nc1ccccc1-c1ccccc1 do in these assays?
Pf growth 48h: inconclusive; NS1 function inh: -17.3%; Pf growth 96h: 9.28µM*; Shiga toxin inh: -5.5; Cycloheximide cs: -2.5

How did CCc1nnc(NC(=S)Nc2ccccc2)s1 do in these assays?
Pf growth 48h: -25.1%; Pf growth 96h: inconclusive; Shiga toxin inh: 98.9*; Cycloheximide cs: 45.3*

Results for COc1ccc(/C=N/NC(=O)c2ccccc2OCc2ccccc2)c(OC)c1 ?
Pf growth 48h: inconclusive; NS1 function inh: -17.3%; Pf growth 96h: 11.3%; Shiga toxin inh: 64.5*; Cycloheximide cs: 30.4*

What do the screens show for `COc1ccccc1N1C(=NC(=O)C(C)Oc2ccccc2)SC2CS(=O)(=O)CC21` (centres undefined)?
Pf growth 48h: 13.8%; NS1 function inh: -6.6%; Pf growth 96h: 20.6%; Shiga toxin inh: -6.6; Cycloheximide cs: -4.9

Results for CC(C)CCn1c(O)c(N=Nc2ccccn2)c2ccccc21 ?
Pf growth 48h: inconclusive; NS1 function inh: -25.8%; Pf growth 96h: inconclusive; Shiga toxin inh: 11.9; Cycloheximide cs: 5.4

What do the screens show for `O=C(Cc1cccs1)NCc1ccco1`?
Pf growth 48h: 30.2%; NS1 function inh: -2.1%; Shiga toxin inh: 10.4; Cycloheximide cs: -3.2

How did CCN(CC)c1ccc(CNc2nc3ccccc3n2CC)cc1 do in these assays?
Pf growth 48h: 21.8%; NS1 function inh: -51.2%; Pf growth 96h: 3.4%; Shiga toxin inh: -12.8; Cycloheximide cs: 1.5

How did Cc1cc(C(=O)Nc2c(F)cc(F)cc2Br)no1 do in these assays?
Pf growth 48h: 21.6%; NS1 function inh: -50.1%; Pf growth 96h: -1.6%; Shiga toxin inh: 25.9; Cycloheximide cs: 13.6*
